# About 410 targets per protein were measured; listed, in parts, are those with the strongest signals and a random draw of the rest.
# How the values were obtained:
# Assay in all cases: glycan array binding signal (z-score within array); higher = stronger binding
# Conditions in all cases: glycan notation: IUPAC condensed, linker removed
# [1] = biological target: Fuc(a1-2)Gal(b1-3)GlcNAc(b1-2)Man(a1-3)[Fuc(a1-2)Gal(b1-3)GlcNAc(b1-2)Man(a1-6)]Man(b1-4)GlcNAc(b1-4)[Fuc(a1-6)]GlcNAc
# Summary of the method: (§1)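 Columns mapping to the same glycan were averaged after glycan names were converted to IUPAC-condensed notation. The data come from 3228 arrays in the Consortium for Functional Glycomics database, limited to those with an available protein sequence. Binding is reported as a within-array Z-score averaged across arrays of one protein sequence and across linkers.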
# [2] = biological target: Fuc(a1-2)Gal(b1-4)GlcNAc(b1-2)Man(a1-3)[Fuc(a1-2)Gal(b1-4)GlcNAc(b1-2)Man(a1-6)]Man(b1-4)GlcNAc(b1-4)[Fuc(a1-6)]GlcNAc
# Summary of the method: as §1
# [3] = biological target: Fuc(a1-2)[Gal(a1-3)]Gal(b1-3)GlcNAc(b1-3)GalNAc
# Summary of the method: as §1
# [4] = biological target: Fuc(a1-2)[Gal(a1-3)]Gal(b1-3)GlcNAc(b1-6)GalNAc
# Summary of the method: as §1
# [5] = biological target: Fuc(a1-2)[Gal(a1-3)]Gal(b1-4)GlcNAc(b1-2)Man(a1-3)[Fuc(a1-2)[Gal(a1-3)]Gal(b1-4)GlcNAc(b1-2)Man(a1-6)]Man(b1-4)GlcNAc(b1-4)[Fuc(a1-6)]GlcNAc
# Summary of the method: as §1
# [6] = biological target: Fuc(a1-2)[GalNAc(a1-3)]Gal(b1-3)GlcNAc(b1-3)GalNAc
# Summary of the method: as §1
# [7] = biological target: Fuc(a1-2)[GalNAc(a1-3)]Gal(b1-4)GlcNAc(b1-3)[Fuc(a1-2)[GalNAc(a1-3)]Gal(b1-4)GlcNAc(b1-6)]GalNAc
# Summary of the method: as §1
# [8] = biological target: Fuc(a1-3)[Gal(b1-4)]Glc6S
# Summary of the method: as §1
# [9] = biological target: Fuc(a1-3)[Gal(b1-4)]GlcNAc(b1-3)GalNAc
# Summary of the method: as §1
# [10] = biological target: Fuc(a1-3)[Gal3S(b1-4)]GlcNAc6S
# Summary of the method: as §1
# [11] = biological target: Fuc(a1-3)[GalNAc(b1-4)]GlcNAc
# Summary of the method: as §1
# [12] = biological target: Gal(a1-3)Gal(b1-3)GlcNAc(b1-2)Man
# Summary of the method: as §1
# [13] = biological target: Gal(a1-3)Gal(b1-3)[Fuc(a1-4)]GlcNAc(b1-2)Man(a1-3)[Gal(a1-3)Gal(b1-3)[Fuc(a1-4)]GlcNAc(b1-2)Man(a1-6)]Man(b1-4)GlcNAc(b1-4)GlcNAc
# Summary of the method: as §1
# [14] = biological target: Gal(a1-3)Gal(b1-4)[Fuc(a1-3)]GlcNAc
# Summary of the method: as §1
# [15] = biological target: Gal(a1-4)Gal(b1-4)GlcNAc(b1-2)Man(a1-3)[Gal(a1-4)Gal(b1-4)GlcNAc(b1-2)Man(a1-6)]Man(b1-4)GlcNAc(b1-4)GlcNAc
# Summary of the method: as §1
# [16] = biological target: Gal(b1-3)GlcNAc(a1-3)Gal(b1-4)GlcNAc
# Summary of the method: as §1
# [17] = biological target: Gal(b1-3)GlcNAc(b1-2)[Gal(b1-3)GlcNAc(b1-6)]Man(a1-6)[Gal(b1-3)GlcNAc(b1-2)Man(a1-3)]Man(b1-4)GlcNAc(b1-4)GlcNAc
# Summary of the method: as §1
# [18] = biological target: Gal(b1-3)GlcNAc(b1-3)Gal(b1-4)GlcNAc
# Summary of the method: as §1
# [19] = biological target: Gal(b1-3)GlcNAc(b1-3)Gal(b1-4)[Fuc(a1-3)]GlcNAc
# Summary of the method: as §1
# [20] = biological target: Gal(b1-3)GlcNAc(b1-3)Gal(b1-4)[Fuc(a1-3)]GlcNAc(b1-6)[Gal(b1-3)GlcNAc(b1-3)]Gal(b1-4)Glc
# Summary of the method: as §1
# [21] = biological target: Gal(b1-3)GlcNAc(b1-6)[Gal(b1-3)]GalNAc
# Summary of the method: as §1
# [22] = biological target: Gal(b1-4)GlcNAc(b1-3)Gal(b1-4)Glc
# Summary of the method: as §1
# [23] = biological target: Gal(b1-4)GlcNAc(b1-3)Gal(b1-4)GlcNAc(b1-3)Gal(b1-4)GlcNAc(b1-3)Gal(b1-4)GlcNAc(b1-2)Man(a1-3)[Gal(b1-4)GlcNAc(b1-3)Gal(b1-4)GlcNAc(b1-3)Gal(b1-4)GlcNAc(b1-3)Gal(b1-4)GlcNAc(b1-2)Man(a1-6)]Man(b1-4)GlcNAc(b1-4)[Fuc(a1-6)]GlcNAc
# Summary of the method: as §1
# Gal6S(b1-3)GlcNAc = biological target: Gal6S(b1-3)GlcNAc
# Summary of the method: as §1
# GalNAc(a1-3)GalNAc = biological target: GalNAc(a1-3)GalNAc
# Summary of the method: as §1
# [24] = biological target: Glc(a1-2)Glc(a1-3)Glc(a1-3)Man(a1-2)Man(a1-2)Man(a1-3)[Man(a1-2)Man(a1-3)[Man(a1-2)Man(a1-6)]Man(a1-6)]Man(b1-4)GlcNAc
# Summary of the method: as §1
# [25] = biological target: GlcA(b1-3)GlcNAc(b1-4)GlcA(b1-3)GlcNAc(b1-4)GlcA(b1-3)GlcNAc(b1-4)GlcA(b1-3)GlcNAc(b1-4)GlcA(b1-3)GlcNAc(b1-4)GlcA(b1-3)GlcNAc(b1-4)GlcA(b1-3)GlcNAc(b1-4)GlcA(b1-3)GlcNAc
# Summary of the method: as §1
# [26] = biological target: GlcNAc(a1-3)Gal(b1-4)GlcNAc
# Summary of the method: as §1
# [27] = biological target: GlcNAc(b1-2)Man(a1-3)[GlcNAc(b1-2)Man(a1-6)]Man(b1-4)GlcNAc(b1-4)GlcNAc
# Summary of the method: as §1
# [28] = biological target: GlcNAc(b1-2)Man(a1-3)[Man(a1-3)[Man(a1-6)]Man(a1-6)][GlcNAc(b1-4)]Man(b1-4)GlcNAc(b1-4)GlcNAc
# Summary of the method: as §1
binder,measurement,setting,value
Banana lectin (Musa acuminata) (protein) MNGAIKVGAWGGNGGSAFDMGPAYRIISVKIFSGDVVDGVDVTFTYYGKTETRHYGGSGGTPHEIVLQEGEYLVGMAGEVANYHGAVVLGKLGFSTNKKAYGPFGNTGGTPFSLPIAAGKISGFFGRGGKFLDAIGVYLEPLEHHHHHH,glycan array binding signal (z-score),[1],0.041
same,glycan array binding signal (z-score),[2],0.084
same,glycan array binding signal (z-score),[3],-0.22
same,glycan array binding signal (z-score),[4],-0.374
same,glycan array binding signal (z-score),[5],0.595
same,glycan array binding signal (z-score),[6],-0.215
same,glycan array binding signal (z-score),[7],-0.173
same,glycan array binding signal (z-score),[8],-0.211
same,glycan array binding signal (z-score),[9],-0.268
same,glycan array binding signal (z-score),[10],-0.212
same,glycan array binding signal (z-score),[11],-0.132
same,glycan array binding signal (z-score),[12],-0.189
same,glycan array binding signal (z-score),[13],0.245
same,glycan array binding signal (z-score),[14],-0.222
same,glycan array binding signal (z-score),[15],-0.174
same,glycan array binding signal (z-score),[16],3.29
same,glycan array binding signal (z-score),[17],0.504
same,glycan array binding signal (z-score),[18],-0.264
same,glycan array binding signal (z-score),[19],-0.216
same,glycan array binding signal (z-score),[20],-0.216
same,glycan array binding signal (z-score),[21],0.054
same,glycan array binding signal (z-score),[22],-0.22
same,glycan array binding signal (z-score),[23],-0.154
same,glycan array binding signal (z-score),Gal6S(b1-3)GlcNAc,-0.197
same,glycan array binding signal (z-score),GalNAc(a1-3)GalNAc,-0.213
same,glycan array binding signal (z-score),[24],1.56
same,glycan array binding signal (z-score),[25],-0.99
same,glycan array binding signal (z-score),[26],0.842
same,glycan array binding signal (z-score),[27],0.105
same,glycan array binding signal (z-score),[28],-0.039
